From PubChem BioAssay AID1851 (National Center for Advancing Translational Sciences (NCATS), 2009)
“And” between values parts separate entries of the source, which are not always exact repeats. Equal entries are not always repeated. Screen size: about 16,000 compounds; about 5,700 (36%) were called active. Inconclusive results (about 24%) are left out. The list shows a part of the results. Unmarked numbers belong to inactive results. The call rests on the fitted dose curve; in most records, active means well fitted curve in the direction sought with a large enough effect; inconclusive means small, poorly fitted or top-dose-only effect, or effect the other way; inactive means no such curve, though single readings can be large or run the other way.

target: Cytochrome P450 1A2 (Homo sapiens) (UniProt P05177); test: Cytochrome panel assay with activity outcomes; conditions: recombinant CYP, pro-luciferin dealkylation, luminescence, p450-cyp1a2; series mostly up to 57.1 µM
On the % scale 0 is the no-effect control and ±100 the full control effect.

Chain of Cytochrome P450 1A2 (Homo sapiens) (P05177 whole entry, looked up): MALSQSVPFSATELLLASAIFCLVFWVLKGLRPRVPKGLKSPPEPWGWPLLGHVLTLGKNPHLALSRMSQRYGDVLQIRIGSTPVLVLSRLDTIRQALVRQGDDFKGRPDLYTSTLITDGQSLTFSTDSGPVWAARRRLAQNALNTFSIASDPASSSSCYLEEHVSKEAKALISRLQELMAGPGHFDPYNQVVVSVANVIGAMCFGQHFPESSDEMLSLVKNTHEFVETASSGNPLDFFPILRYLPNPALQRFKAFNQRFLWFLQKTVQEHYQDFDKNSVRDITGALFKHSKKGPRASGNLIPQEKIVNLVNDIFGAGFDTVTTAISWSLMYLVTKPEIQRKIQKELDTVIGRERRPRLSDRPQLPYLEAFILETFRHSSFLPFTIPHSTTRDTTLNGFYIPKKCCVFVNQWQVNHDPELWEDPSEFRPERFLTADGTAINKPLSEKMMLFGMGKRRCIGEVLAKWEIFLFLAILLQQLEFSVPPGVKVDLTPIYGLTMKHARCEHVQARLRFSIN

| SMILES | AC50 | activity, negative = inhibition |
| --- | --- | --- |
| COC(=O)[C@](C)(N)Cc1ccc(O)cc1 | inactive |  |
| CCc1ccc(N2CC(C)Cn3c2nc2c3c(=O)n(CCN3CCOCC3)c(=O)n2C)cc1 (stereo not drawn) | inactive |  |
| CCN1CCN(C(=O)C2c3cc(OC)c(OC)cc3C(=O)N3CCc4ccccc4C23)CC1 (stereo not drawn) | inactive |  |
| CCCCCCC(C)n1cc(C(C)=O)c(=O)[nH]c1=O (stereo not drawn) | inactive |  |
| O=C(c1cc(Cl)c(=O)n(Cc2ccc(Cl)cc2)c1)N1CCOCC1 | inactive |  |
| Fc1cccc(F)c1C(Nc1nncs1)Nc1nncs1 |  | 12.3% [at 2.29 µM] |
| COc1cc(OC)c(C(=O)CCCCN2CCC3(CC2)NC(=O)NC3=O)cc1NS(=O)(=O)c1ccc(C(F)(F)F)cc1 | inactive |  |
| O=C(CSc1ccc(Cl)cc1)Nc1cccc(NC(=O)c2ccco2)c1 | 2 µM (active) |  |
| O=C(Nc1nc2ccc(F)cc2s1)C1CCCO1 (stereo not drawn) | 4.47 µM (active) |  |
| COc1cc(/C=C2/C(=N)N3C=CSC3=NC2=O)ccc1OCCCOc1c(C)cccc1C | 3.55 µM (active) |  |
| COC(=O)c1cc(C#N)c(NCc2ccc(Cl)cc2Cl)nc1C | inactive |  |
| CC[C@H](Cc1c(I)cc(I)c(N)c1I)C(=O)O | 12.6 µM (active) |  |
| OCCNc1ncnc2c1ncn2[C@@H]1O[C@@H](CO)[C@H](O)[C@@H]1O |  | -20.3% [at 11.4 µM] |
| COc1ccc(O[C@H]2C=C[C@@H](c3ccccc3)O[C@@H]2CO/N=C\[C@@H](C)[C@H](OCc2ccccc2)C(C)C)cc1 |  | -3.11% [at 11.4 µM] |
| Cc1nc2ccc(NC(=O)Nc3ccnc4cccnc34)cc2o1 | 1 µM (active) |  |
| CCN1C(=O)[C@H]2[C@H]3[C@H](O)[C@H](O)C/C(=N/O[C@@H]4O[C@@H](COC(C)=O)[C@@H](OC(C)=O)[C@@H](OC(C)=O)[C@H]4OC(C)=O)[C@@H]3CC[C@@H]2C1=O |  | -12.6% [at 11.4 µM] |
| COc1cc(CNC(=O)CCCC/C=C\C(C)C)ccc1O | 1.58 µM (active) and 3.16 µM (active) |  |
| CN1CC[C@@]2(CCCN(C(=O)c3cccc(F)c3)C2)C1 | inactive |  |
| COCCn1c(=O)c(-c2cn(C)c3ccccc23)nc2cncnc21 | 0.398 µM (active) |  |
| Clc1ccccc1-c1ccc2ncnc(N3CCNCC3)c2c1 | 2 µM (active) |  |

| SMILES | AC50 | activity, negative = inhibition |
| --- | --- | --- |
| COc1ccc(CCCO[C@@H](Cn2ccnc2)c2ccc(OC)cc2)cc1 | 0.0158 µM (active) |  |
| Cn1c(=O)[nH]c(=O)c2c1nc(NCCCO)n2CCCc1ccccc1 | inactive |  |
| O=c1c(-c2cccc(Cl)c2)nc2cncnc2n1Cc1ccccc1 | 1 µM (active) |  |
| COc1ccc(CNc2ncncc2-c2ccccc2OC)c(OC)c1 | 5.01 µM (active) |  |
| CCOc1c2ccc(C(=O)NCCc3cccs3)cc2nn1CC | 8.91 µM (active) |  |
| O=C(COc1ccc(Cl)cc1)N1CCN(Cc2ccc3c(c2)OCO3)CC1 | 5.01 µM (active) |  |
| O=C(NC1CCCC1)c1cccnc1N1CCCCCC1 | 15.8 µM (active) |  |
| CCOC(=O)n1c(=O)n(Cc2ccccc2Cl)c2ccccc21 | 4.47 µM (active) |  |
| O=C(O)C1=C/C(=C(/c2ccccc2)c2cc(C(=O)O)c(O)c3ccccc23)c2ccccc2C1=O |  | -21.5% [at 11.4 µM] and -13.1% [at 11.4 µM] |
| NCCCc1c(-c2ccccc2)nc(N)[nH]c1=O |  | 9.63% [at 11.4 µM] |
| NCCOB(c1ccccc1)c1ccccc1 | 15.8 µM (active) |  |
| N#Cc1ccccc1-c1cncnc1NCc1cccnc1 | 0.0631 µM (active) |  |
| NC(N)=[N+]1CCc2ccccc2C1 | inactive |  |
| CCc1nc(N2CCC3(CC2)OCCO3)c2nnn(Cc3ccccc3Cl)c2n1 | 7.08 µM (active) |  |
| CC(=O)OCC1=C(C(=O)O)N2C(=O)[C@@H](NC(=O)Cc3cccs3)[C@@H]2SC1 | inactive |  |
| Nc1nc(Br)c2c(F)cccc2c1-c1ccc(F)cc1 | 1.26 µM (active) |  |
| CO[C@@H]1CC[C@@]2(C)[C@@H](CC[C@@]3(C)[C@H]2CC=C2[C@H]4CC(C)(C)[C@H](O)[C@@H](OC(C)=O)[C@]4(CO)[C@H](O)C[C@]23C)[C@@]1(C)CO (tested in a mixture with another compound) | inactive |  |
| CS(=O)(=O)N(CC(=O)O)Cc1ccccc1 |  | 4.38% [at 11.4 µM] |
| FC(F)(F)c1ccccc1-c1nccc(N2CCNCC2)n1 | 10 µM (active) |  |
| Oc1ccccc1-c1nnc(-c2ccc(C(F)(F)F)cc2)o1 | 5.01 µM (active) |  |

| SMILES | AC50 | activity, negative = inhibition |
| --- | --- | --- |
| Cc1ccc(C(C(=O)NC2CCCCC2)N2CCN(C(=O)c3ccco3)CC2)cc1 (stereo not drawn) | inactive |  |
| CCNc1ncc2nc(-c3ccccc3)c(=O)n(C3CC3)c2n1 | 2.51 µM (active) |  |
| CCOC(=O)N1CCN(C(=O)c2ccc(NC(C)=O)cc2)CC1 | inactive |  |
| COc1ccccc1CN1CC[C@@]2(CCCN(C(=O)c3cccn3C)C2)C1 | inactive |  |
| CCCS(=O)(=O)N1CCCC(C(=O)NCCCN2CCN(c3ccccc3F)CC2)C1 (stereo not drawn) | inactive |  |
| Cc1ccc(S(=O)(=O)N2CCOCC2)cc1NC(=O)COC(=O)CCC(=O)c1cccs1 | inactive |  |
| Cn1cc(C(=O)OCC2CCN(CCNS(C)(=O)=O)CC2)c2ccccc21 | 15.8 µM (active) |  |
| O=C(N/N=C/c1ccc(O)cc1)c1ccc(COc2cc(Cl)ccc2Cl)o1 | 4.47 µM (active) |  |
| CCOC(=O)c1cnc2c(cnn2CC)c1NN=C(C)C | 501 nM (active) and 126 nM (active) |  |
| CCCNc1[nH]c(=O)n(C)c(=O)c1N=O | inactive |  |
| CSC1=N/C(=C\c2ccc3c(c2)OCO3)C(=O)S1 | 1 µM (active) |  |
| O=c1cnc2cnc(Oc3ccccc3)nc2n1CCc1ccccc1 | 3.16 µM (active) |  |
| O=C(Oc1ccccc1)N1CCC[C@@]2(CCN(c3ncccn3)C2)C1 | 12.6 µM (active) |  |
| Cc1ccc(C(=O)C(OC(=O)CN2C(=O)c3ccccc3C2=O)c2ccccc2)cc1 (stereo not drawn) | inactive |  |
| CN1CCC(=C2c3ccccc3C=Cc3ccccc32)CC1 | inactive |  |
| COc1ccc(Oc2ncc3nc(-c4ccc(F)cc4)c(=O)n(C)c3n2)cc1 | 2 µM (active) |  |
| N#Cc1ccc(Oc2nc(C(N)=O)cc(-c3ccccc3)n2)cc1 | 2 µM (active) |  |
| C[C@H]1/C=C\CC(=O)OC[C@H](C)C(=O)N2CCC[C@@H]2C(=O)OC1 |  | 7.07% [at 11.4 µM] |
